Data from PubChem BioAssay (EPA / NIEHS).
Some compounds were tested as several samples or in several runs, with calls that do not always agree. Activity calls are given as the source filed them. How the source made its calls: active means hit-call score of the fitted dose curve at least 0.9, where 1 is the maximum; inactive means score below 0.9.

Key:
[1] = ATG_AP_1_CIS: Attagene CIS-FACTORIAL HepG2 Assay for human Activator Protein 1 (AP-1) (AID 2282931); details: HepG2 Attagene cis-factorial AP-1 reporter mRNA; actives raise or lower the signal
Procedure, shortened: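 HepG2, transient cis-reporter transfection; 24 h; readout RT-PCR/CE fluorescence; DMSO baseline, gain and loss fitted.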

[2] = ATG_AP_2_CIS: Attagene CIS-FACTORIAL HepG2 Assay for human Activator Protein 2 (AP-2) (AID 2282932); details: HepG2 AP-2 cis-reporter, Attagene transcription factor profiling; actives raise or lower the signal
Procedure, shortened: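 HepG2 cells were transiently transfected with multiple cis-promoter reporter transcription units and dosed for 24 h. Reporter mRNA was measured by RT-PCR with capillary electrophoresis fluorescence; bidirectional fits relative to DMSO baseline.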

[3] = ATG_BRE_CIS: Attagene CIS-FACTORIAL HepG2 Assay for human Bone Morphogenetic Protein (BMP) Response Element (BRE) (AID 2282933); details: HepG2 BMP response element reporter, Attagene transcription factor profiling; actives raise or lower the signal
Procedure, shortened: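 Multiplexed cis-reporter assay, HepG2, 24 h exposure. mRNA from reporter units quantified via RT-PCR/CE; DMSO baseline; bidirectional curve fit.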

[4] = target: Retinoic acid receptor alpha (Homo sapiens) (UniProt P10276); experiment: ATG_DR5_RAR_CIS: Attagene CIS-FACTORIAL HepG2 Assay for human Retinoic Acid Receptor Alpha (RARE), DR5 submotif (AID 2282934); details: HepG2 Attagene cis-factorial RARE DR5 reporter, mRNA; actives raise or lower the signal;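 on AC50: reporter responds to endogenous RAR alpha beta and gamma in HepG2 not RARA alone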
Procedure, shortened: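 Endpoint fitted in both directions relative to DMSO as negative control. It reflects DR5 cis-element reporter mRNA induction in transiently transfected HepG2 cells, measured 24 h after dosing through RT-PCR and fluorescent capillary electrophoresis.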

[5] = target: Transcription factor E2F1 (Homo sapiens) (UniProt Q01094); experiment: ATG_E2F_CIS: Attagene CIS-FACTORIAL HepG2 Assay for human E2F Transcription Factor 1 (AID 2282935); details: HepG2 Attagene cis-reporter, E2F reporter RNA transcripts; actives raise or lower the signal
Procedure, shortened: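 HepG2 cells transiently transfected with multiplexed cis-element reporter units, dosed for 24 h. Reporter mRNA measured by RT-PCR, 6-FAM primer-extension labeling, HpaI digestion and capillary electrophoresis; bidirectional fit versus DMSO baseline.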

[6] = ATG_E_Box_CIS: Attagene CIS-FACTORIAL HepG2 Assay for human Enhancer Box (E-box) (AID 2282936); details: HepG2 E-box cis-reporter transcription, actives raise or lower the signal
Procedure, shortened: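 HepG2 cells transiently transfected with multiplexed cis-element reporter units sensing endogenous transcription factor activity; 24 h compound exposure. Reporter mRNA measured by RT-PCR, 6-FAM primer extension, HpaI digestion and capillary electrophoresis; bidirectional fit versus DMSO.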

[7] = ATG_M_61_CIS: Attagene CIS-FACTORIAL HepG2 Assay for M61 Transcription Factor (Internal Marker) (AID 2282937); details: HepG2 Attagene CIS-FACTORIAL M61 internal marker reporter; actives raise or lower the signal
Procedure, shortened: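 Transfect HepG2 with MRTUs; dose 24 h; isolate RNA; reverse-transcribe with DNase I treatment; PCR-amplify, FAM-label and cut with HpaI for 2 h at 37 C; resolve by CE. Bidirectional fitting against DMSO.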

[8] = ATG_EGR_CIS: Attagene CIS-FACTORIAL HepG2 Assay for human Early Growth Response 1 (EGR1) (AID 2282938); details: HepG2 Attagene CIS-FACTORIAL EGR reporter mRNA; actives raise or lower the signal
Procedure, shortened: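 After a 24 h treatment of transiently transfected HepG2 cells, total RNA was reverse-transcribed and reporter sequences PCR-amplified, labelled and run on capillary electrophoresis. Reporters sit under cis-regulatory promoters sensing endogenous factors.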

[9] = ATG_M_19_CIS: Attagene CIS-FACTORIAL HepG2 Assay for M19 Transcription Factor (Internal Marker) (AID 2282939); details: HepG2 Attagene CIS-FACTORIAL M19 internal marker reporter; actives raise or lower the signal
Procedure, shortened: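 Signals come from fluorescence of labelled reporter-specific PCR fragments resolved by capillary electrophoresis, following 24 h treatment of HepG2 cells transfected with cis-promoter reporter units; activity was fitted in both directions relative to DMSO.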

[10] = ATG_ERE_CIS: Attagene CIS-FACTORIAL HepG2 Assay for Estrogen Response Element (ERE) (AID 2282940); details: HepG2 ERE cis-reporter, Attagene RNA transcript; actives raise or lower the signal
Procedure, shortened: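 Fluorescence of capillary-separated, FAM-labelled reporter cDNA fragments indicates reporter mRNA levels in HepG2 cells exposed to chemicals for 24 h. Transient transfection with cis-regulated units; data fitted in both directions against DMSO.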

[11] = ATG_Ets_CIS: Attagene CIS-FACTORIAL HepG2 Assay for human Erythroblast Transformation Specific (ETS) (AID 2282941); details: HepG2 ETS cis-reporter transcription, actives raise or lower the signal
Procedure, shortened: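 Steps: transfect HepG2 with multiple reporter units; treat compound 24 h; isolate RNA, DNase-treat, reverse-transcribe; PCR-amplify, label with 6-FAM, digest with HpaI; separate by capillary electrophoresis. Activity fitted both directions versus DMSO.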

[12] = target: Hepatocyte nuclear factor 3-beta (Homo sapiens) (UniProt Q9Y261); experiment: ATG_FoxA2_CIS: Attagene CIS-FACTORIAL HepG2 Assay for human Forkhead box A2 (FOXA2) (AID 2282942); details: HepG2 cis-reporter transcription factor activity, 24 h; actives raise or lower the signal
Procedure, shortened: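 24 h dosing of HepG2 bearing cis-reporter constructs; mRNA readout by RT-PCR/CE fluorescence; bidirectional fit, DMSO baseline.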

[13] = ATG_FoxO_CIS: Attagene CIS-FACTORIAL HepG2 Assay for human Forkhead box O (FoxO) (AID 2282943); details: HepG2 Attagene cis-reporter, FoxO element, mRNA; actives raise or lower the signal
Procedure, shortened: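 Values reflect reporter mRNA induction or loss in HepG2 cells 24 h post-dosing, fitted bidirectionally with DMSO as negative control and baseline. Detection used RT-PCR and fluorescence capillary electrophoresis.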

[14] = ATG_GATA_CIS: Attagene CIS-FACTORIAL HepG2 Assay for human GATA Binding Protein (AID 2282944); details: HepG2 GATA cis-element reporter, Attagene multiplex mRNA; actives raise or lower the signal
Procedure, shortened: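 After transfecting HepG2 cells with multiple cis-regulated reporter units, chemicals are dosed for 24 h; isolated RNA undergoes RT-PCR and fluorescent labeling before capillary electrophoresis, with activity expressed against DMSO.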

[15] = ATG_GLI_CIS: Attagene CIS-FACTORIAL HepG2 Assay for human Zinc Finger Protein GLI1 (AID 2282945); details: HepG2, Attagene cis-factorial reporter mRNA, GLI element; actives raise or lower the signal
Procedure, shortened: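 HepG2 cells transiently transfected with cis-promoter multiplexed reporter units report endogenous transcription factor activity. After 24 h chemical exposure, reporter mRNA was quantified by RT-PCR, 6-FAM labelling, HpaI digestion and capillary electrophoresis, with bidirectional fitting against DMSO.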

[16] = ATG_GRE_CIS: Attagene CIS-FACTORIAL HepG2 Assay for human Glucocorticoid Response Elements (GRE) (AID 2282947); details: HepG2 GRE cis-reporter, Attagene multiplex mRNA; actives raise or lower the signal
Procedure, shortened: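 HepG2 cells transiently transfected with multiple cis-promoter reporter units measure endogenous TF activity; 24 h compound exposure. Reporter mRNA quantified by RT-PCR, FAM labelling, HpaI digestion and capillary electrophoresis; bidirectional fit vs DMSO baseline.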

[17] = ATG_ISRE_CIS: Attagene CIS-FACTORIAL HepG2 Assay for human Interferon Regulatory Factor 1 (IRF1) binding to an Interferon-Stimulated Response Element (ISRE) (AID 2282948); details: HepG2 ISRE cis-reporter (Attagene), mRNA transcription readout; actives raise or lower the signal
Procedure, shortened: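 Transfected HepG2 (multiple reporter transcription units, cis elements) dosed 24 h. RNA → oligo(dT) RT → PCR → 6-FAM primer extension → HpaI → CE. DMSO = negative control/baseline.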

[18] = ATG_M_06_CIS: Attagene CIS-FACTORIAL HepG2 Assay for M06 Transcription Factor (Internal Marker) (AID 2282950); details: HepG2 Attagene CIS-FACTORIAL M06 internal marker reporter; actives raise or lower the signal
Procedure, shortened: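 HepG2 liver cells, 24 h exposure. Reporter transcripts from transfected cis-element constructs quantified by RT-PCR/capillary electrophoresis fluorescence. Bidirectional curve fit against DMSO.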

[19] = target: Bile acid receptor (Homo sapiens) (UniProt Q96RI1); experiment: ATG_IR1_CIS: Attagene CIS-FACTORIAL HepG2 Assay for human Nuclear Receptor Subfamily 1 Group H Member 4 (NR1H4), IR1 submotif (AID 2282946); details: IR1 reporter transcription, actives raise or lower the signal
Procedure, shortened: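 Transient MRTU transfection, HepG2; 24 h dosing; RNA → RT-PCR → 6-FAM primer extension → HpaI digest → capillary electrophoresis fluorescence. Gain/loss of signal fitted relative to DMSO.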

[20] = ATG_M_32_CIS: Attagene CIS-FACTORIAL HepG2 Assay for M32 Transcription Factor (Internal Marker) (AID 2282949); details: HepG2 Attagene cis-factorial M32 reporter, mRNA; actives raise or lower the signal;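 further: background control marker of the multiplexed CIS panel rather than a real target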
Procedure, shortened: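 Internal background marker read-out: RT-PCR/capillary electrophoresis fluorescence of reporter transcripts from transiently transfected HepG2 cells after 24 h chemical exposure. Activity fitted bidirectionally relative to DMSO negative control.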

Measured: AC50

Sequence of Bile acid receptor (Homo sapiens) (Q96RI1 whole entry, looked up): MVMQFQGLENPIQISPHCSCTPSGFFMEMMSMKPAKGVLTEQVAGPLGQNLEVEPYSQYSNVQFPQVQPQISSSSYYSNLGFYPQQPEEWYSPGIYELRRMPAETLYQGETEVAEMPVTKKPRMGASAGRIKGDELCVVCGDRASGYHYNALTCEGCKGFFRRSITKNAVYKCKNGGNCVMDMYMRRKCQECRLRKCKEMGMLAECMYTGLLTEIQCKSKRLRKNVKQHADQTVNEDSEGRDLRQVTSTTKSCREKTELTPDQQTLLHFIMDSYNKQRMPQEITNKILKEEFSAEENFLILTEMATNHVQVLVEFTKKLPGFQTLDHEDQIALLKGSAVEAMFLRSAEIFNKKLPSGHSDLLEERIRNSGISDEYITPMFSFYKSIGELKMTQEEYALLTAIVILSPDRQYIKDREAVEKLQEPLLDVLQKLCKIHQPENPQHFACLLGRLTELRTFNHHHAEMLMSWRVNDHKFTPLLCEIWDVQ
Sequence of Hepatocyte nuclear factor 3-beta (Homo sapiens) (Q9Y261 whole entry, looked up): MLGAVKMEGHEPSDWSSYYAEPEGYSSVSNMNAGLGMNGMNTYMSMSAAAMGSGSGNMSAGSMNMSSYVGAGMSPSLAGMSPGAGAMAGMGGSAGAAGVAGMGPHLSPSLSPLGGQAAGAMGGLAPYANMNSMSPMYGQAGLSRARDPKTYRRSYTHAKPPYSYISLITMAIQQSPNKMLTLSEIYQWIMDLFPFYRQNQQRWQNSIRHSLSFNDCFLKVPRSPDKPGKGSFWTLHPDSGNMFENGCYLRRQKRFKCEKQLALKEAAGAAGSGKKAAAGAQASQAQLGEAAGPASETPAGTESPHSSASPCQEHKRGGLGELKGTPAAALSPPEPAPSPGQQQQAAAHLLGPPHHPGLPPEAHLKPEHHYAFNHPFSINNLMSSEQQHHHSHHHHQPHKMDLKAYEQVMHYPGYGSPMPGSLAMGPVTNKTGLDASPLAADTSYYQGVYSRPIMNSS
Sequence of Transcription factor E2F1 (Homo sapiens) (Q01094 whole entry, looked up): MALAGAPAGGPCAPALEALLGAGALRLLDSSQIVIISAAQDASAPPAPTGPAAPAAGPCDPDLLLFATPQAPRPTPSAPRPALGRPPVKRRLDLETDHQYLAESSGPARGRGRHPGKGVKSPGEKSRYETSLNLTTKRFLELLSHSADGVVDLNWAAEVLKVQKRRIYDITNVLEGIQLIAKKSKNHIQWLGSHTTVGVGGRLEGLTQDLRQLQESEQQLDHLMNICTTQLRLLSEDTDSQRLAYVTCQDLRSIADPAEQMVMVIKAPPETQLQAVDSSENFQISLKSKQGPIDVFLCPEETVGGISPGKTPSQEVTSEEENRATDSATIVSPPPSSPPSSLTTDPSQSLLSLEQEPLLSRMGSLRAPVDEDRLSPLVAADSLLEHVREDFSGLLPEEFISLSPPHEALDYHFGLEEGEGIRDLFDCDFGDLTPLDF
Sequence of Retinoic acid receptor alpha (Homo sapiens) (P10276 whole entry, looked up): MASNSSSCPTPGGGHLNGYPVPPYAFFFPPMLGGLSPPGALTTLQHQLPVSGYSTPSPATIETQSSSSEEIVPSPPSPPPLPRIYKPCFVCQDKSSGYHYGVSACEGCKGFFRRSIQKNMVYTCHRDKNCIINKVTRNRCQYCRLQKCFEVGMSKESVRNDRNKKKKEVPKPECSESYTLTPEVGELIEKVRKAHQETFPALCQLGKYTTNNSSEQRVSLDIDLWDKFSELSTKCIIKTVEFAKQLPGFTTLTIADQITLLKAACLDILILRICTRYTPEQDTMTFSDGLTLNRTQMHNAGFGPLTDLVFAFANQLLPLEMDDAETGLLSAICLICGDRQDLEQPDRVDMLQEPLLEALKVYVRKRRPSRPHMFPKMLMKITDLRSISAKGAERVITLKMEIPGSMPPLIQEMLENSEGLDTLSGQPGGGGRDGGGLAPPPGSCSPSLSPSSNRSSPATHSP

CCNc1nc(NCC)nc(SC)n1
not listed: [19] | [20]
inactive: all other assays above

C=CCN=C=S
not listed: [16] | [18]
inactive: all other assays above

CC(C)(C1CCC(O)CC1)C1CCC(O)CC1 (centres undefined)
active: [10] 20.4 µM
not listed: [16] | [19]
inactive: all other assays above

O=C(O)c1cc(I)cc(I)c1I
active: [10] 27.8 µM
inactive: all other assays above

CCN(N=O)C(N)=O
inactive: all assays above

[Cl][Sn]([c]1ccccc1)([c]1ccccc1)[c]1ccccc1
active: [2] 0.503 µM | [4] 0.227 µM | [6] 0.252 µM | [8] 0.257 µM | [10] 0.014 µM | [13] 0.308 µM | [15] 0.221 µM
not listed: [14] | [18]
inactive: all other assays above

O=[N+]([O-])c1ccc(Cl)c([N+](=O)[O-])c1
active: [2] 6.06 µM | [6] 6.14 µM | [8] 6.18 µM
inactive: all other assays above

CN(C)c1ccc(N=O)cc1
active: [6] 10.3 µM | [8] 13.5 µM | [19] 9.69 µM | [16] 23.6 µM | [17] 9.25 µM
inactive: all other assays above

COC(=O)c1cc(Oc2ccc(Cl)cc2Cl)ccc1[N+](=O)[O-]
active: [3] 64.1 µM | [8] 27.2 µM | [10] 39.1 µM
not listed: [18]
inactive: all other assays above

Nc1ccc(N)cc1
inactive: [1] | [2] | [3] | [5] | [6] | [7] | [9] | [11] | [12] | [13] | [14] | [15] | [19] | [17] | [20] | [18]
active: [1] 70.9 µM | [17] 100 µM

COCC(=O)N(c1c(C)cccc1C)[C@H](C)C(=O)OC
not listed: [16] | [20]
inactive: all other assays above

Cc1cc(C(C)(C)c2ccc(O)c(C)c2)ccc1O
active: [1] 83.9 µM | [4] 21.5 µM | [8] 32.4 µM | [10] 0.265 µM | [11] 20.2 µM | [13] 72.8 µM | [14] 91.3 µM | [15] 74.7 µM | [16] 79.5 µM | [17] 50 µM
inactive: [2] | [3] | [5] | [6] | [7] | [9] | [12] | [19]

O=C(NC(=O)c1c(F)cccc1F)Nc1cc(Cl)c(OC(F)(F)C(F)C(F)(F)F)cc1Cl (centres undefined)
active: [1] 100 µM
not listed: [20]
inactive: all other assays above

CN(CCCC(O)c1cccnc1)N=O (centres undefined)
inactive: all assays above

CN(C)CCN(C)C
inactive: all assays above
